From PubChem BioAssay (NCATS)
Records with an inconclusive call do not appear. Unmarked numbers belong to inactive results. Activity calls are given as the source filed them. Calls come from the whole dose curve; as a rule, active = well fitted cell-killing curve with a large enough effect; inconclusive = small, poorly fitted or top-dose-only effect; inactive = flat fitted curve, though single readings scatter.

Experiment: qHTS of pediatric cancer cell lines to identify multiple opportunities for drug repurposing: Primary screen for BT-37 cells (AID 1347094)
Settings: BT-37 viability, CellTiter-Glo luminescence, 48 h; series mostly up to 57.3 µM; activity change, negative = cytotoxic: at the top concentration
Description: Drug repurposing or repositioning has been offered as a strategy for drug development in oncology programs. This approach has special potential for childhood cancers and other rare or orphan diseases, where the expected return on new drug development has been a disincentive to pharmaceuticals. […] In this project we exploit the poly-pharmacology of drugs to discover new indications via phenotypic screening of a panel of 19 well-characterized cell lines derived from solid tumors seen in children and adolescents. The goal is to identify approved drugs with previously unrecognized anticancer properties that has the potential to reveal new mechanisms and biological processes involved in carcinogenesis or drug resistance. We employed a titration-based paradigm (quantitative high-throughput screening or qHTS), where all compounds were tested at multiple concentrations for their effect on cell viability. Concentration-response curves (CRCs) were derived directly from the primary screen, and both potency and efficacy values were used to identify compounds with robust bioactivity profiles. We screened the NIH Chemical Genomics Center (NCGC) Pharmaceutical Collection (NPC) and Mechanism Interrogation Plate (MIPE) small molecule collections of approved and investigational compounds against these cell lines; and measured metabolically active cells after 48 hours of compound treatment as a proxy for cell viability. […] Assay Submitter: Nathalia J. Martinez, National Center for Advancing Translational Sciences, National Institutes of Health, Rockville, MD, USA; email: natalia.martinez@nih.gov Shen, M et al. Quantitative high-throughput phenotypic screening of pediatric cancer cell lines identifies multiple opportunities for drug repurposing. Oncotarget 2017 Dec 19;9(4):4758-4772. PMID 29435139.
The cells were obtained from University of North Carolina (UNC), Pediatric Preclinical Testing Program (PPT), and Coriell Institute (CI). qHTS cell viability assay: Cells were assayed in growth media at a density of 500-1,000 cells/well. Five microliters of cells were dispensed into 1,536-well, white, solid-bottom, TC-treated plates (Greiner Bio One) using a multidrop dispenser and incubated at 37 degrees C, 5% CO2, under a humidified atmosphere for 5 hours. Twenty-three nanoliters of compounds and controls (neutral control DMSO or positive control bortezomib at final concentration of 2.3 µM) were subsequently transferred by Kalypsys pintool. For primary screens, the MIPE collection was tested at 11-point dilutions (final concentrations range from 0.78 nM to 46 µM) and the NPC collection at 8-point dilutions (final concentrations range from 0.59 nM to 46 µM). Compounds tested in follow-up screens were assayed at 11-point dilutions. Cells were incubated for 48 hours, followed by addition of 3 µL of CellTiter-Glo (Promega). After a 15 min incubation at room temperature, samples were analyzed for luminescence intensity using a ViewLux High-throughput CCD imager equipped with clear filters.
Potency is the fitted concentration of half-maximal effect.

Compound | activity change, negative = cytotoxic | Potency
OCC(CO)N[C@H]1C[C@](O)(CO)[C@@H](O)[C@H](O)[C@H]1O | 0.118% | 
c1ccc2c(CC3=NCCN3)cccc2c1 | -15.1% | 
CC(C)(O)c1ccccc1CC[C@@H](SCC1(CC(=O)O)CC1)c1cccc(/C=C/c2ccc3ccc(Cl)cc3n2)c1 | 6.08% | 
OC[C@H]1O[C@@H](O[C@@H]2[C@@H](CO)O[C@](O)(CO)[C@H]2O)[C@H](O)[C@@H](O)[C@H]1O | 10.9% | 
O=C1O[C@H](CO)[C@@H](O)[C@H](O)[C@H]1O | -2.93% | 
CC(O)CN(CCN(CC(C)O)CC(C)O)CC(C)O (stereo not given) | 8.69% | 
O=C(CCCN1CCN(c2ccccn2)CC1)c1ccc(F)cc1 | -25% | 
CNCC(O)c1ccc(O)c(O)c1 (stereo not given) | -17.2% | 
NS(=O)(=O)c1cc2c(cc1C(F)(F)F)NC(Cc1ccccc1)NS2(=O)=O (stereo not given) | 4.53% | 
CCCc1c(OCCCCc2nn[nH]n2)ccc(C(C)=O)c1O | 0.602% | 
COc1ccc(S(=O)(=O)Nc2nnc(CC(C)C)s2)cc1 | 4.65% | 
C/C(=C(\CCOP(=O)(O)O)SC(=O)c1ccccc1)N(C=O)Cc1cnc(C)nc1N | 17.3% [at 6.03 µM] | 
Nc1ccc(S(=O)(=O)NC(=O)c2ccccc2)cc1 | 3.83% | 
Cn1c(=O)c2c(ncn2CC2OCCO2)n(C)c1=O | 18.2% | 
CCC(=O)c1ccc(O)cc1 | 1.95% | 
CCN(CC)CCSC(=O)C(c1ccccc1)c1ccccc1 | -6.13% | 
CCN(CC)CCNC(=O)c1cc(Cl)c(N)cc1OC | 2.3% | 
CC(C)(C)NCC(O)COc1ccc(NC(=O)NC2CCCCC2)cc1 (stereo not given) | 0.305% | 
CN1[C@@H]2CC[C@H]1CC(OC(=O)C(O)c1ccccc1)C2 (stereo not given in full) | 12.1% | 
Oc1cccc(O)c1 | 12.9% | 

Compound | activity change, negative = cytotoxic | Potency
CC1(C)S[C@@H]2[C@H](NC(=O)Cc3ccccc3)C(=O)N2[C@H]1C(=O)O (tested in a mixture with another compound) | 24.3% | 
COc1ccc2cc1Oc1ccc(cc1)C[C@H]1c3c(cc4c(c3Oc3cc5c(cc3OC)CCN(C)[C@@H]5C2)OCO4)CCN1C |  | 17.4 µM (active)
C[C@@H]1CC[C@@]2(OC1)O[C@H]1C[C@H]3[C@@H]4CC[C@H]5C[C@@H](O)CC[C@]5(C)[C@H]4CC(=O)[C@]3(C)[C@H]1[C@@H]2C | 3.33% [at 6.03 µM] | 
C[C@H](N)[C@H](O)c1cccc(O)c1 | 16% | 
CN(N=O)C(=O)N[C@@H]1[C@@H](O)[C@H](O)[C@@H](CO)O[C@@H]1O | -4.62% | 
CN1[C@@H]2CC(OC(=O)[C@H](CO)c3ccccc3)C[C@H]1[C@@H]1O[C@@H]12 (stereo not given in full) | 9.09% | 
N[C@H]1C(O)O[C@H](CO)[C@@H](O)[C@@H]1O (stereo not given in full) | 4.04% | 
CC(=O)Nc1ccc(/C=N/NC(N)=S)cc1 | 7.52% | 
CNC(=O)Oc1ccc2c(c1)[C@]1(C)CCN(C)[C@@H]1N2C | 21.8% | 
Nc1cc(=O)[nH]c(N)n1 | -5.46% | 
NC(=O)NC(=O)Cc1ccccc1 | 4.75% | 
Cc1ncc(COP(=O)(O)O)c(C=O)c1O | 5.89% | 
CN(C)CCN(Cc1ccccc1)c1ccccn1 | 8.21% | 
CC(C)C(=O)c1c(C(C)C)nn2ccccc12 | 15.7% | 
CC(=O)OCC(=O)[C@@]1(O)CC[C@H]2[C@@H]3CCC4=CC(=O)CC[C@]4(C)[C@H]3C(=O)C[C@@]21C | -9.17% | 
O=C1NS(=O)(=O)c2ccccc21 | 11.9% | 
COc1ccc2cc1Oc1cc3c(cc1OC)CC[N+](C)(C)[C@H]3Cc1ccc(cc1)Oc1c(OC)c(OC)cc3c1[C@@H](C2)[N+](C)(C)CC3 | 2.72% | 
Cn1cc[nH]c1=S | 15.8% | 
C[C@@H]1C[C@H]2[C@@H]3C[C@H](F)C4=CC(=O)C=C[C@]4(C)[C@@]3(F)[C@@H](O)C[C@]2(C)[C@@]1(O)C(=O)CO | 5.82% | 
O=S(=O)(O)c1cc(I)c(O)c2ncccc12 | 8.31% | 
